Laboratory results as given in PubChem BioAssay.
Several values for one entry are separate records, joined by “and”; a condition that tells them apart may be missing. Equal values may be shown once. For some assays here: Entries with a potency or affinity are not part of this list. A structure can be active in one record and inactive in another. Activity calls are given as the source filed them. Unless noted, the rule behind the calls is not given here.

Columns and labels:
[1] = antimalarial activity against Dd2 strain (AID 2302;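 active = growth inhibition above 50% at the single 2 µM test dose, taken to imply half-maximal potency below 2 µM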;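 note: 0% = DMSO untreated growth and 100% = chloroquine plus artemisinin killed control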); details: P. falciparum Dd2 in RBCs, LDH growth readout, 72 h; at 2 µM; stronger effect = higher value
[2] = human hepatoma cell viability loss – ATP luminescence, cytotoxicity control for P. falciparum antimalarial project, primary screen (AID 2303;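 active = inhibition above 50%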;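 note: 0% = DMSO wells and 100% = digitonin-killed cells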); details: HepG2 viability, 24-48 h, at 10 µM, stronger effect = higher value
[3] = biological target: L-lactate dehydrogenase (Plasmodium falciparum (isolate CDC / Honduras)) (UniProt Q27743); assay: PfLDH activity inhibition – cell lysate, 3D7 strain, counter-screen for P. falciparum growth inhibition project (AID 2304);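 note: 0% = vehicle and 100% = reference inhibitor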; details: P. falciparum 3D7 crude extract, LDH APAD/NBT absorbance; at 2 µM; stronger effect = higher value
Sequence of L-lactate dehydrogenase (Plasmodium falciparum (isolate CDC / Honduras)) (Q27743 whole entry, looked up): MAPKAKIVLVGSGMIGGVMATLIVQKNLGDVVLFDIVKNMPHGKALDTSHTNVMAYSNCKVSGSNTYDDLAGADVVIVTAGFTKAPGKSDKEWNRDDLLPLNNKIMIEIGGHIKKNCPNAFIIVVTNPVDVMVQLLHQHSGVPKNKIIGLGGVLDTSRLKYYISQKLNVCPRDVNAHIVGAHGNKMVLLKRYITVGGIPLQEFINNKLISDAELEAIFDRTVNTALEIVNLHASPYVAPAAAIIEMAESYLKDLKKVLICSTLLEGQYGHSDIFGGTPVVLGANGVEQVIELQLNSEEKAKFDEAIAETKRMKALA

[4] = inhibition of 3D7 malaria parasite growth – strain 3D7 (AID 2306);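 note: 0% = DMSO wells and 100% = chloroquine plus artemisinin control wells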; details: P. falciparum 3D7 erythrocytic growth, LDH absorbance, 72 h; at 2 µM; stronger effect = higher value
[5] = biological target: Calcium-dependent protein kinase 1 (Plasmodium falciparum (isolate 3D7)) (UniProt P62344); assay: PfCDPK1 kinase inhibitors, biochemical, TCAMS library (AID 1159585; cut-off not given, nearly all actives have IC50 up to about 0.98 µM;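 note: inhibitors leave more ATP so luminescence rises with inhibition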); details: recombinant PfCDPK1, Kinase-Glo ATP depletion luminescence
Sequence of Calcium-dependent protein kinase 1 (Plasmodium falciparum (isolate 3D7)) (P62344 whole entry, looked up): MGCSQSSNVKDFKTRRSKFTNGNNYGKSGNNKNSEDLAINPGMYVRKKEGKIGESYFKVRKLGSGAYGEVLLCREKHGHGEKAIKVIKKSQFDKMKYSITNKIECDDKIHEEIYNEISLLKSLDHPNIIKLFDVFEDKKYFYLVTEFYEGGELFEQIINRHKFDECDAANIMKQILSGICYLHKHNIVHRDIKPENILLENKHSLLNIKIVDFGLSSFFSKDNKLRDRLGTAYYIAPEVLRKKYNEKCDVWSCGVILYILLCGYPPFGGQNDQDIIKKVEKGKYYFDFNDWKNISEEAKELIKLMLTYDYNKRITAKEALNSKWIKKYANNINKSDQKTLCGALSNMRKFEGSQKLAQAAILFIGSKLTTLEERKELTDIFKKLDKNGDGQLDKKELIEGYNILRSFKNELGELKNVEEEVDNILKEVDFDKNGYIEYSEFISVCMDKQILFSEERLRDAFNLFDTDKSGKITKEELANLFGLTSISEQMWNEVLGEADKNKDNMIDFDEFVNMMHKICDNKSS

[6] = biological target: Plasmodium falciparum protein kinase 6 (PK6, PF3D7_1337100) (UniProt Q8IDW1); assay: PfPK6 kinase inhibitors, biochemical, TCAMS library (AID 1159586); details: recombinant PfPK6, Kinase-Glo ATP depletion luminescence
Sequence of Plasmodium falciparum protein kinase 6 (PK6, PF3D7_1337100) (Q8IDW1 1-305): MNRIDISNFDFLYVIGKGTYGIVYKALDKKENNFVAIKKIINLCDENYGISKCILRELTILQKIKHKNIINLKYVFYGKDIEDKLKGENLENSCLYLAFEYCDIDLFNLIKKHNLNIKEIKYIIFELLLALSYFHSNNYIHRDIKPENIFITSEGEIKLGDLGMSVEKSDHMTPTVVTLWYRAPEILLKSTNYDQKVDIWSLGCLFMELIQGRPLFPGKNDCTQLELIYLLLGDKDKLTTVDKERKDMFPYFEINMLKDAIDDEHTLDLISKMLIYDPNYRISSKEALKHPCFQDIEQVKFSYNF

[7] = biological target: Protein kinase 7 (PK7), Plasmodium falciparum 3D7 (PF3D7_0213400) (UniProt Q7YTF7); assay: inhibition of Plasmodium PK7 catalytic activity – biochemical, TCAMS antimalarial set, Kinase-Glo luminescence (AID 1159587); details: recombinant PfPK7, Kinase-Glo ATP depletion luminescence
Sequence of Protein kinase 7 (PK7), Plasmodium falciparum 3D7 (PF3D7_0213400) (Q7YTF7 1-343): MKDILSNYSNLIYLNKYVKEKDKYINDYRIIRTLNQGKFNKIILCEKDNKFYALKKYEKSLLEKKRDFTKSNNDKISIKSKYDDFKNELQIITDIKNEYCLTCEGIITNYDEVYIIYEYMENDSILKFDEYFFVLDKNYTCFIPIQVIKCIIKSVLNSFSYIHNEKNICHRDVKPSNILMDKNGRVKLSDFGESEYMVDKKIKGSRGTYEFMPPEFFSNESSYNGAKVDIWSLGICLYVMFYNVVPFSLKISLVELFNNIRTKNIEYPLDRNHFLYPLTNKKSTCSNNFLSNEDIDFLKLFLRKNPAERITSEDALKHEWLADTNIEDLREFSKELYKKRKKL

[8] = biological target: Calcium-dependent protein kinase 4 (Plasmodium falciparum (isolate 3D7)) (UniProt Q8IBS5); assay: PfCDPK4 kinase inhibitors, biochemical, TCAMS library (AID 1159588; cut-off not given, nearly all actives have IC50 up to about 0.91 µM); details: recombinant PfCDPK4, Kinase-Glo ATP depletion luminescence
Sequence of Calcium-dependent protein kinase 4 (Plasmodium falciparum (isolate 3D7)) (Q8IBS5 whole entry, looked up): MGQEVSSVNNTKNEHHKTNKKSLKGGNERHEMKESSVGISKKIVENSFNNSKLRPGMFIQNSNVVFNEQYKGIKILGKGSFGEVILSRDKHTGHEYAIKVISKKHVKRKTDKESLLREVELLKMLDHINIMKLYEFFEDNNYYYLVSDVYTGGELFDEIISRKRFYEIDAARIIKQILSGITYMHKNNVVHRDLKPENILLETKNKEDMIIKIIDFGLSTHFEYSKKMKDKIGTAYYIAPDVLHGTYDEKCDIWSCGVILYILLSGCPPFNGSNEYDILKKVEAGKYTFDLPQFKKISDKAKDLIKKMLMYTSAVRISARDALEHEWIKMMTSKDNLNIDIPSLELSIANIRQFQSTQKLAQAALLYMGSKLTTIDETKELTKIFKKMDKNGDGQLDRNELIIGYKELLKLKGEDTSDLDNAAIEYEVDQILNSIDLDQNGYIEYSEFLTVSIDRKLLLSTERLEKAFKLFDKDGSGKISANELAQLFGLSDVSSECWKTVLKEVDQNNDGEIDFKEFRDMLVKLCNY

| Compound | growth inhibition [1] | inhibition [2] | inhibition [3] | growth inhibition [4] | outcome [5] | outcome [6] | outcome [7] | outcome [8] |
| --- | --- | --- | --- | --- | --- | --- | --- | --- |
| NC(=O)c1ccc2[nH]cc(C3CCN(CC4CCC(NC(=O)/C=C/c5ccc(Cl)c(Cl)c5)CC4)CC3)c2c1 (configuration not stated) | 26% (inactive) and 32% (inactive) | 11% (inactive) and -1% (inactive) | 5% (inactive) and -8% (inactive) | 101% (active) and 100% (active) | inactive | inactive | inactive | inactive |
| O=C(/C=C/c1cccc(Cl)c1)NC1CCC(CN2CCC(c3c[nH]c4ccccc34)CC2)CC1 (configuration not stated) | 55% (active) and 82% (active) | 35% (inactive) and 42% (inactive) | 0% (inactive) | 100% (active) and 101% (active) | inactive | inactive | inactive | inactive |
| Cc1cc(C2CCCCN2C)ccc1-c1ccc(C(=O)N2CCc3cc4c(cc32)C2(CCN(C)CC2)CO4)cc1 (configuration not stated) | 94% (active) | 37% (inactive) | 1% (inactive) | 95% (active) | inactive | inactive | inactive | inactive |
| CC(Cc1ccc(Oc2ccc(Cl)cc2)cc1)NCC(O)c1cccc(Cl)c1 (configuration not stated) | 98% (active) | 3% (inactive) | -2% (inactive) | 99% (active) | inactive | inactive | inactive | inactive |
| CCC(C)CN1CCC(N(C)c2cc(NC(=O)c3cccc(C)c3)ccn2)CC1 (configuration not stated) | 14% (inactive) | 1% (inactive) | 1% (inactive) | 93% (active) | inactive | inactive | inactive | inactive |
| Cc1ccccc1C1=CCN(CCCN2c3ccccc3Sc3ccc(Cl)cc32)CC1 | 30% (inactive) | 14% (inactive) | 5% (inactive) | 90% (active) | inactive | inactive | inactive | inactive |
| O=C(CCC(=O)c1ccc2c3c(cccc13)CC2)NC1CCC(CN2CCC(c3c[nH]c4ccccc34)CC2)CC1 (configuration not stated) | 13% (inactive) | 34% (inactive) | -1% (inactive) | 96% (active) | inactive | inactive | inactive | inactive |
| C=C[C@@H]1CN2CC[C@H]1C[C@H]2[C@H](O)c1cc(-c2ccc(Cl)cc2)nc2ccc(OC)cc12 | 98% (active) | 38% (inactive) | 0% (inactive) | 99% (active) | inactive | inactive | inactive | inactive |
| CN(c1cc(NC(=O)c2ccc(F)cc2)ccn1)C1CCN(Cc2ccc(C#N)cc2)CC1 | 54% (active) | 13% (inactive) | 2% (inactive) | 87% (active) | inactive | inactive | inactive | inactive |
| O=C(NCCC1CCN(CCc2c[nH]c3ccccc23)CC1)Nc1ccc(Cl)c(Cl)c1 | 5% (inactive) | 18% (inactive) | -2% (inactive) | 101% (active) | inactive | inactive | inactive | inactive |
| Cc1[nH]c2ccccc2c1C1=CCN(CCCCC23CCCc4cccc(c42)NC3=O)CC1 (configuration not stated) | 91% (active) | 9% (inactive) | -4% (inactive) | 95% (active) | inactive | inactive | inactive | inactive |
| Cc1cccc2c(C3CCN(CC4CCC(NC(=O)/C=C/c5ccc(Cl)c(Cl)c5)CC4)CC3)c[nH]c12 (configuration not stated) | 49% (inactive) | 97% (active) | -4% (inactive) | 92% (active) | inactive | inactive | inactive | inactive |
| CC(=O)C1(c2ccccc2)CCN(CCC2(c3ccc(Cl)c(Cl)c3)CN(C(=O)c3cccc(Cl)c3)CCO2)CC1 (configuration not stated) | 61% (active) | 37% (inactive) | -3% (inactive) | 90% (active) | inactive | inactive | inactive | inactive |
| CCCc1ccc2c(c1O)CCC(N(CCC)CCC)C2 (configuration not stated) | 23% (inactive) | -3% (inactive) | 3% (inactive) | 90% (active) | inactive | inactive | inactive | inactive |
| CCCCCCc1cc(O)c2c3c(c(=O)oc2c1)CCN(C)C3 | 66% (active) | -6% (inactive) | 4% (inactive) | 99% (active) | inactive | inactive | inactive | inactive |
| COC(=O)c1ccc(C[C@@H](C)NC[C@H](O)c2cccc(OCc3ccccc3)c2)cc1 | 37% (inactive) | 11% (inactive) | 1% (inactive) | 86% (active) | inactive | inactive | inactive | inactive |
| CSc1nccc(-c2ccc(S(=O)(=O)NC3CCC(CN4CCC(c5c[nH]c6ccccc56)CC4)CC3)s2)n1 (configuration not stated) | 67% (active) and 33% (inactive) | 36% (inactive) and 61% (active) | -1% (inactive) and 4% (inactive) | 101% (active) | inactive | inactive | inactive | inactive |

| Compound | growth inhibition [1] | inhibition [2] | inhibition [3] | growth inhibition [4] | outcome [5] | outcome [6] | outcome [7] | outcome [8] |
| --- | --- | --- | --- | --- | --- | --- | --- | --- |
| COC(=O)c1ccc(C[C@@H](C)NC[C@H](O)c2cccc(C(F)(F)F)c2)cc1 | 93% (active) and 87% (active) | 1% (inactive) and -5% (inactive) | -6% (inactive) and -2% (inactive) | 97% (active) | inactive | inactive | inactive | inactive |
| OC(CNC1CCCCCC1)c1ccc(Cl)c(Cl)c1 (configuration not stated) | 98% (active) | -3% (inactive) | -3% (inactive) | 99% (active) | inactive | inactive | inactive | inactive |
| O=C(C=Cc1cccc(Cl)c1Cl)NC1CCC(CN2CCC(c3c[nH]c4ccccc34)CC2)CC1 (configuration not stated) | 78% (active) and 5% (inactive) | 40% (inactive) and 33% (inactive) | 6% (inactive) and -5% (inactive) | 102% (active) and 83% (active) | inactive | inactive | inactive | inactive |
| Cc1cccc(C(=O)Nc2ccnc(N(C)C3CCN(CC(C)C)CC3)c2)c1 | 6% (inactive) | 10% (inactive) | -2% (inactive) | 95% (active) | inactive | inactive | inactive | inactive |
| CCOC(=O)c1c(CN2CCN(C)CC2)n(Cc2ccccc2)c2cc(Br)c(O)cc12 | 46% (inactive) | 11% (inactive) | -5% (inactive) | 100% (active) | inactive | inactive | inactive | inactive |
| CC(=O)N(Cc1ccc(-c2ccc(CNCCc3ccccc3)cc2)cc1)C1CCN(Cc2ccccc2)CC1 | 15% (inactive) | 45% (inactive) | -2% (inactive) | 95% (active) | inactive | inactive | inactive | inactive |
| OC(CNC1CCCCC1)c1ccc(Cl)c(Cl)c1 (configuration not stated) | 96% (active) | 17% (inactive) | -1% (inactive) | 99% (active) | inactive | inactive | inactive | inactive |
| CC[C@H]1CN2CC[C@H]1C[C@@H]2[C@@H](O)c1cc(Cl)nc2ccc(OC)cc12 | 82% (active) | -9% (inactive) | -2% (inactive) | 98% (active) | inactive | inactive | inactive | inactive |
| Oc1ccc2[nH]cc(C3=CCN(Cc4ccccc4)CC3)c2c1 | 67% (active) | 1% (inactive) | 7% (inactive) | 94% (active) | inactive | inactive | inactive | inactive |
| CCCc1cc([C@@H](O)[C@@H]2C[C@@H]3CCN2C[C@@H]3CC)c2ccccc2n1 | 57% (active) | 9% (inactive) | 2% (inactive) | 100% (active) | inactive | inactive | inactive | inactive |
| O=c1c2ccccc2nc(C=Cc2ccc([N+](=O)[O-])cc2)n1-c1ccccn1 | 96% (active) | 5% (inactive) | -1% (inactive) | 98% (active) | inactive | inactive | inactive | inactive |
| CN(C)c1cccc(CN2CC=C(c3c[nH]c4ccc(Cl)cc34)CC2)c1 | 87% (active) | 40% (inactive) | 3% (inactive) | 93% (active) | inactive | inactive | inactive | inactive |
| COc1ccc(CC(C)NCC(O)c2cccc(C(F)(F)F)c2)cc1 (configuration not stated) | 94% (active) | -7% (inactive) | 3% (inactive) | 98% (active) | inactive | inactive | inactive | inactive |
| CC(Cc1ccc([N+](=O)[O-])cc1)NCC(O)c1cccc(C(F)(F)F)c1 (configuration not stated) | 92% (active) | -2% (inactive) | -2% (inactive) | 98% (active) | inactive | inactive | inactive | inactive |
| COc1cccc(C=CC(=O)NC2CCC(CN3CCC(c4c[nH]c5ccccc45)CC3)CC2)c1OC (configuration not stated) | 40% (inactive) | 37% (inactive) | -1% (inactive) | 102% (active) | inactive | inactive | inactive | inactive |
| CC(Cc1ccc(C2=CCNCC2)cc1)NCC(O)c1cccc(C(F)(F)F)c1 (configuration not stated) | -2% (inactive) | 27% (inactive) | 0% (inactive) | 89% (active) | inactive | inactive | inactive | inactive |
| CN(c1cc(NC(=O)c2ccccc2)ccn1)C1CCN(Cc2cccc(F)c2)CC1 | 94% (active) | -6% (inactive) | -3% (inactive) | 92% (active) | inactive | inactive | inactive | inactive |
